TDP1 cell CPT: DT40-hTDP1 cell growth loss with CPT | chicken DT40 Tdp1-/-;hTDP1 cells + 20 nM CPT, ATP luminescence, 48 h | Potency, µM (titrated, usually from 46.2 µM), actives largely listed as inhibitors | actives 12% (n = 420,000); also: nearly all actives have a fitted effect of over 55% in size
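Chicken DT40 Tdp1-/- cells stably complemented with human TDP1 were seeded at 400 cells/well in medium containing 20 nM camptothecin, exposed to pin-transferred compounds, and grown at 37 °C for at least 48 hr. Viability was read as ATP luminescence.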
TDP1 block: blocks human tyrosyl-DNA phosphodiesterase 1 | actives 0.28% (n = 350,000) | Q9NUW8 | recombinant TDP1, AlphaScreen DNA substrate cleavage | Potency, µM (highest dose often 130 µM), most hits filed as inhibitors | AID 485290; also: nearly all actives have a fitted effect of over 40% in size
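Signal: AlphaScreen proximity between streptavidin donor and anti-FITC acceptor beads on intact substrate. Reaction: Tdp1 1 nM, substrate 15 nM final, 5 min RT after 15 min compound preincubation.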
VP16 counter: counter-screen for ROR gamma inhibitors: Gal4-VP16 reporter; Potency, µM (series often up to 53.6 µM), hits mostly inhibitors; Drosophila S2 Gal4-VP16 UAS-luciferase, luminescence, 20 h; AID 2546; actives 3.5% (n = 310,000);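 also: Gal4-VP16 expression switched on by copper sulfate through the metallothionein promoter; nearly all actives have a fitted effect of over 50% in size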
RORg inh: blocks mouse ROR gamma transcriptional activity. actives 5.4% (n = 310,000). Drosophila S2 Gal4-RORgamma UAS-luciferase reporter, 20 h. P51450. AID 2551. Potency, µM (top dose mostly 53.6 µM), usual class: inhibitors; also: nearly all actives have a fitted effect of over 60% in size
Target sequence (P51450 whole entry, looked up, the tested form may be a part): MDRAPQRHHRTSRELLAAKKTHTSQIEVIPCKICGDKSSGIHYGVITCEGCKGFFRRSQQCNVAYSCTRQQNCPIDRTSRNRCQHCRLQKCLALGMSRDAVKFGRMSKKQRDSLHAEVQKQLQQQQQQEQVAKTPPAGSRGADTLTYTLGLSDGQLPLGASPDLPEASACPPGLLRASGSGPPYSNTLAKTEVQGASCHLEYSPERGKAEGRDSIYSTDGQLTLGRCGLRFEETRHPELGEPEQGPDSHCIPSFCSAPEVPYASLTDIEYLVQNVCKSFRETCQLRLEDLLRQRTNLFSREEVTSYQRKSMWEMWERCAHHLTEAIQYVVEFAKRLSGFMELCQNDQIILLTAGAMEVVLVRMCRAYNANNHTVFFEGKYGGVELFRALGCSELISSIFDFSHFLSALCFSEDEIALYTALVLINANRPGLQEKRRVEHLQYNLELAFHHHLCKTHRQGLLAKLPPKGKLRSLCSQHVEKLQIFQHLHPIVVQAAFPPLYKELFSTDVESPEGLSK
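Luciferase reporter read in Schneider cells carrying Gal4-RORγ (mouse) and UAS-Photinus luciferase; cells given compound 1 h before 700 uM copper sulfate induction, then incubated 20 h at ambient temperature.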
DT40 TDP1 no CPT: qHTS for Inhibitors of human tyrosyl-DNA phosphodiesterase 1 (TDP1): qHTS in cells in absence of CPT. DT40 Tdp1-/- hTDP1 cells, no CPT, ATP luminescence, 48 h. Potency, µM (doses to about 46.2 µM), most hits filed as inhibitors. actives 15% (n = 420,000). AID 686978, 2013; also: nearly all actives have a fitted effect of over 55% in size
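Chicken DT40 Tdp1-/- cells stably complemented with human TDP1 were seeded at 400 cells/well with DMSO in place of 20 nM camptothecin. After compound pinning, cells grew at least 48 hr at 37 °C; viability read by CellTiter-Glo luminescence.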
A number is an active result; [ ] = remark or other dose. Rows were chosen to be rich in hits. Some 19% of all compounds tested hit in one or more screens of this group. Calls follow the shape of the dose curve; as a rule, active = well fitted curve in the direction sought with a large enough effect; inconclusive = small, poorly fitted or top-dose-only effect, or another doubt; inactive = no such curve, though single readings can be large; an effect the other way counts as inactive or inconclusive.

What do the screens show for `Cc1ccc(C)c(Nc2nnc(-c3ccc(C)c(S(=O)(=O)NCC4CCCO4)c3)c3ccccc23)c1` (stereo not given)?
TDP1 cell CPT: 18µM; DT40 TDP1 no CPT: 5.2µM

How did COC(=O)Cc1csc(Nc2ccccc2)n1 do in these assays?
TDP1 cell CPT: inactive; TDP1 block: inactive; VP16 counter: inactive; RORg inh: inactive; DT40 TDP1 no CPT: inactive

Results for CC1CN(S(=O)(=O)c2cccc(C(=O)OCC(=O)NCc3ccccc3)c2)CC(C)O1 (stereo not given) ?
TDP1 cell CPT: inconclusive; TDP1 block: inactive; DT40 TDP1 no CPT: inconclusive

How did Cc1cccc(NC(=O)CSc2nc3ccccc3o2)c1 do in these assays?
TDP1 cell CPT: inactive; TDP1 block: inactive; VP16 counter: inactive; RORg inh: inactive; DT40 TDP1 no CPT: inactive

What do the screens show for `CCCCCCNC(=O)n1cc(F)c(=O)[nH]c1=O`?
TDP1 cell CPT: 11µM; TDP1 block: inactive; VP16 counter: inactive; RORg inh: inactive; DT40 TDP1 no CPT: 15µM

How did S=C(c1ccc(-c2ccccc2Cl)o1)N1CCCCC1 do in these assays?
TDP1 cell CPT: inconclusive; TDP1 block: inactive; VP16 counter: inconclusive; RORg inh: inconclusive; DT40 TDP1 no CPT: 16µM

How did CCC1=NN(C(=O)c2ccccc2O)C(O)(c2ccccc2)C1 (stereo not given) do in these assays?
TDP1 cell CPT: 13µM; TDP1 block: inactive; VP16 counter: 7.9µM; RORg inh: 5µM; DT40 TDP1 no CPT: 12µM

How did COc1ccc(NC(=O)c2sc3nc(C(F)(F)F)cc(C)c3c2N)cc1OC do in these assays?
TDP1 cell CPT: inactive; TDP1 block: inactive; DT40 TDP1 no CPT: inactive

What do the screens show for `Cc1ccc(-c2cnc(C(O)c3ccc(Cl)cc3C)[nH]2)cc1` (stereo not given)?
TDP1 cell CPT: 23µM; DT40 TDP1 no CPT: inconclusive

Results for O=C(Nc1ncc(Cc2cccc(Cl)c2Cl)s1)c1ccc([N+](=O)[O-])cc1 ?
TDP1 cell CPT: 13µM; TDP1 block: inactive; VP16 counter: inactive; RORg inh: inactive; DT40 TDP1 no CPT: 16µM

What do the screens show for `COc1ccc(NC(=O)CCS(=O)(=O)c2ccc3c(c2)CCCN3C(C)=O)cc1Cl`?
TDP1 cell CPT: inactive; TDP1 block: inactive; VP16 counter: inactive; RORg inh: inactive; DT40 TDP1 no CPT: inactive

What do the screens show for `COc1ccc(CNC(=S)NCc2ccc(Cl)cc2)cc1OC`?
TDP1 cell CPT: inconclusive; TDP1 block: inactive; VP16 counter: 22µM; RORg inh: inconclusive; DT40 TDP1 no CPT: inactive

What do the screens show for `Cc1ccc(N(Cc2ccccc2)C(=O)c2cccc(F)c2)cc1`?
TDP1 cell CPT: inconclusive; TDP1 block: inactive; VP16 counter: inactive; RORg inh: inactive; DT40 TDP1 no CPT: inconclusive

How did O=C(COCc1cc(-c2ccco2)on1)Nc1ccc(OC(F)(F)F)cc1 do in these assays?
TDP1 cell CPT: inconclusive; TDP1 block: inactive; DT40 TDP1 no CPT: inconclusive

What do the screens show for `CN(CC(=O)NCCc1ccccc1)CC(=O)Nc1cccc(F)c1`?
TDP1 cell CPT: inactive; TDP1 block: inactive; DT40 TDP1 no CPT: inactive

How did Cc1cccc(C(=O)Nc2ccc(-c3nc4cc(C(C)C)ccc4o3)cc2)c1 do in these assays?
TDP1 cell CPT: 16.4µM; TDP1 block: inactive[12.3 µM]; DT40 TDP1 no CPT: 16.4µM

How did COc1cccc(Nc2ncc3ncc(=O)n(CCC#N)c3n2)c1 do in these assays?
TDP1 cell CPT: inactive; VP16 counter: inactive; RORg inh: inconclusive; DT40 TDP1 no CPT: inactive

How did COc1ccc(OC)c(-c2nnc3n2N=C(c2ccccc2OC)CS3)c1 do in these assays?
TDP1 block: inactive; VP16 counter: inactive; RORg inh: inactive

What do the screens show for `Cc1nc2c(sc(=S)n2Cc2ccco2)c(=O)n1CC(=O)Nc1ccccc1F`?
TDP1 cell CPT: inconclusive; TDP1 block: inactive; VP16 counter: inactive; RORg inh: inactive; DT40 TDP1 no CPT: inconclusive

How did CN(C)c1ccc(NC(=S)c2ccccn2)cc1 do in these assays?
TDP1 cell CPT: 4.6µM; TDP1 block: inactive; VP16 counter: 0.63µM; RORg inh: 0.28µM; DT40 TDP1 no CPT: 5.2µM

Results for Cc1cccn2c(=O)c(/C=C3\SC(=S)NC3=O)c(NCCCN3CCOCC3)nc12 ?
TDP1 cell CPT: inconclusive; TDP1 block: inactive; VP16 counter: inactive; RORg inh: inactive; DT40 TDP1 no CPT: 23.1µM

Results for O=C(CCC(=O)N1CCOc2ccccc21)NCc1cccs1 ?
TDP1 cell CPT: inactive; TDP1 block: inactive; DT40 TDP1 no CPT: inactive

How did CCC1CN(C(=O)N2CCC(C(=O)NCc3ccc(F)cc3)CC2)c2ccccc2O1 (stereo not given) do in these assays?
TDP1 cell CPT: inactive; TDP1 block: inactive; VP16 counter: inactive; RORg inh: inactive; DT40 TDP1 no CPT: inactive

Results for CCOc1ccc(N(CC(=O)N2CCN(c3ccccc3OC)CC2)S(=O)(=O)c2ccc(C)cc2)cc1 ?
TDP1 cell CPT: inconclusive; TDP1 block: inactive; DT40 TDP1 no CPT: 20.6µM

Results for COc1ccc2c(c1)C1C=CCC1C(c1cc3c(cc1Br)OCO3)N2 (stereo not given) ?
TDP1 cell CPT: inconclusive; TDP1 block: inactive; VP16 counter: inactive; RORg inh: inactive; DT40 TDP1 no CPT: 18.4µM

How did Cc1c(CC(=O)O)c(=O)oc2c(C)c3occ(-c4ccc(F)cc4)c3cc12 do in these assays?
TDP1 cell CPT: inconclusive; VP16 counter: inactive; RORg inh: inactive; DT40 TDP1 no CPT: inactive

What do the screens show for `O=C(O)COc1ccccc1/C=N/NC(=O)c1cc(-c2ccc(Cl)cc2)nc2ccccc12`?
TDP1 cell CPT: inactive; VP16 counter: inactive; RORg inh: inactive; DT40 TDP1 no CPT: 6.51µM

Results for O=C1c2ccccc2C(Nc2cccc(C(F)(F)F)c2)N1Cc1ccco1 (stereo not given) ?
TDP1 cell CPT: 23µM; TDP1 block: inactive; VP16 counter: inconclusive; RORg inh: inactive; DT40 TDP1 no CPT: 16µM

How did COc1ccc(-c2csc3ncnc(N4CCN(c5ccc(OC)cc5)CC4)c23)cc1 do in these assays?
TDP1 cell CPT: 23.1µM; TDP1 block: inactive; VP16 counter: inactive; RORg inh: inactive; DT40 TDP1 no CPT: 13µM

How did CCOc1ccc(NC(=O)c2ccc(NC(=S)NC3CCCCC3)cc2)cc1 do in these assays?
TDP1 cell CPT: 21µM; TDP1 block: inactive; VP16 counter: inconclusive; RORg inh: inactive; DT40 TDP1 no CPT: inconclusive

How did COc1cc(=O)n2c(c1C(=O)NC(C)c1ccco1)CCN(Cc1ccc3nsnc3c1)CC2 (stereo not given) do in these assays?
TDP1 cell CPT: inactive; DT40 TDP1 no CPT: inactive

How did COc1ccc(CNC(=O)c2sc3nc4c(c(C(F)(F)F)c3c2N)CCC4)cc1OC do in these assays?
TDP1 cell CPT: inconclusive; TDP1 block: inactive; VP16 counter: inactive; RORg inh: inconclusive; DT40 TDP1 no CPT: 16µM

How did O=C1C(=O)c2ccccc2C([O-])=C1[n+]1ccccc1 do in these assays?
TDP1 cell CPT: inactive; TDP1 block: inactive; VP16 counter: inactive; RORg inh: inactive; DT40 TDP1 no CPT: inactive

Results for O=C(CN1C(=O)C2C3C=CC(C3)C2C1=O)NC1CCCc2ccccc21 (stereo not given) ?
TDP1 cell CPT: inactive; TDP1 block: inactive; VP16 counter: inactive; RORg inh: inactive; DT40 TDP1 no CPT: inactive

What do the screens show for `CO[C@@H]1[C@@H](O[C@@H]2O[C@H](C)[C@@H](O[C@H]3C[C@@](C)(O)[C@@H](OC(=O)CC(C)C)[C@H](C)O3)[C@H](N(C)C)[C@H]2O)[C@@H](CC=O)C[C@@H](C)C(=O)/C=C/C2OC2C[C@@H](C)OC(=O)C[C@H]1OC(C)=O` (stereo not given in full)?
TDP1 cell CPT: 3.8µM; DT40 TDP1 no CPT: 3.3µM

Source: PubChem (National Center for Advancing Translational Sciences (NCATS))
